Assay results: PubChem BioAssay AID1159580 (chemical genetic matrix, 2015)
Hit rate of the full screen: of about 5,500 compounds, about 2,000 (36%) were called active. About 18% were inconclusive and are not listed. No stated cut-off is given here; in the data, active means normalized growth mostly below about 0.91 (no sharp cut-off); inconclusive means no clear call, values can overlap the other calls; inactive means mostly above about 0.92. The list shows a part of the results.

Experiment: chemical genetic growth profiling, strain panel (AID 1159580);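 further: tested at 20 µM; growth read once vehicle control cultures reached saturation at 30 °C; 1 = growth at the plate median or of vehicle wells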
Conditions: S. cerevisiae deletion strains, growth OD

Measured: normalized growth

COc1ccc(C2CNC(=O)C2)cc1OC1CCCC1 (stereo unspecified)
inactive: locus YAL013W, strain DEP1, stronger effect = lower value 1.01 | locus YAL021C, strain ccr4, stronger effect = lower value 1 | locus YAL026C, strain drs2, stronger effect = lower value 1.02 | locus YAL030W, strain snc1, stronger effect = lower value 1.02 | locus YAL040C, strain CLN3, stronger effect = lower value 0.999 | locus YBL061C, strain skt5, stronger effect = lower value 1.01 | locus YBR009C, strain hhf1, stronger effect = lower value 1.02 | locus YBR023C, strain chs3, stronger effect = lower value 1.01 | locus YBR171W, strain sec66, stronger effect = lower value 1.02 | locus YBR231C, strain swc5, stronger effect = lower value 1.02 | locus YBR279W, strain paf1, stronger effect = lower value 1.01 | locus YCL011C, strain gbp2, stronger effect = lower value 1.01 | locus YCL016C, strain dcc1, stronger effect = lower value 1.01 | locus YCL061C, strain MRC1 (second series), stronger effect = lower value 1 | locus YCL061C, strain MRC1, stronger effect = lower value 1.01 | locus YCL069W, strain vba3, stronger effect = lower value 1.01 | locus YCR088W, strain abp1, stronger effect = lower value 1.01 | locus YDL005C, strain med2, stronger effect = lower value 0.996 | locus YDL040C, strain nat1, stronger effect = lower value 1.01 | locus YDR001C, strain nth1, stronger effect = lower value 1.01 | locus YDR069C, strain doa4, stronger effect = lower value 1.02 | locus YDR137W, strain rgp1, stronger effect = lower value 1.02 | locus YDR159W, strain sac3, stronger effect = lower value 1.03 | locus YDR195W, strain ref2 1.01 | locus YDR297W, strain sur2, stronger effect = lower value 1.01 | locus YDR334W, strain swr1, stronger effect = lower value 1.01 | locus YDR335W, strain msn5, stronger effect = lower value 1.01 | locus YDR363W, strain ESC2, stronger effect = lower value 1.01 | locus YDR392W, strain spt3, stronger effect = lower value 1.04 | locus YEL003W, strain gim4, stronger effect = lower value 1.01 | locus YEL037C, strain rad23, stronger effect = lower value 0.965 | locus YEL061C, strain CIN8 (second series), stronger effect = lower value 1.01 | locus YER002W, strain NOP16, stronger effect = lower value 0.993 | locus YER015W, strain faa2, stronger effect = lower value 1 | locus YER016W, strain bim1, stronger effect = lower value 1.01 | locus YER111C, strain swi4, stronger effect = lower value 1.02 | locus YER155C, strain BEM2 (second series), stronger effect = lower value 1.04 | locus YFR010W, strain ubp6, stronger effect = lower value 1 | locus YGL167C, strain pmr1, stronger effect = lower value 1.01 | locus YGL173C, strain kem1, stronger effect = lower value 1.01 | locus YGL227W, strain vid30, stronger effect = lower value 1.01 | locus YGL240W, strain doc1, stronger effect = lower value 1.02 | locus YGL253W, strain hxk2, stronger effect = lower value 1.03 | locus YHR013C, strain ard1, stronger effect = lower value 1.04 | locus YHR027C, strain rpn1, stronger effect = lower value 1.01 | locus YHR142W, strain chs7, stronger effect = lower value 0.98 | locus YJL092W, strain hpr5, stronger effect = lower value 1 | locus YJL095W, strain BCK1 (second series), stronger effect = lower value 1.01 | locus YJL115W, strain asf1, stronger effect = lower value 1.01 | locus YJL129C, strain trk1, stronger effect = lower value 1.02 | locus YJL154C, strain vps35, stronger effect = lower value 1 | locus YJL164C, strain tpk1, stronger effect = lower value 0.999 | locus YJL166W, strain qcr8, stronger effect = lower value 1.02 | locus YJL187C, strain SWE1, stronger effect = lower value 1.01 | locus YJR075W, strain HOC1, stronger effect = lower value 1.01 | locus YKL160W, strain elf1, stronger effect = lower value 0.998 | locus YKR026C, strain gcn3, stronger effect = lower value 0.994 | locus YKR091W, strain srl3, stronger effect = lower value 1.01 | locus YLL001W, strain dnm1, stronger effect = lower value 1.01 | locus YLL026W, stronger effect = lower value 1.02 | locus YLL041C, strain sdh2, stronger effect = lower value 1.01 | locus YLR027C, strain aat2, stronger effect = lower value 1.01 | locus YLR221C, strain rsa3, stronger effect = lower value 1.01 | locus YLR258W, strain gsy2, stronger effect = lower value 1.01 | locus YLR262C, strain YPT6 (second series), stronger effect = lower value 1.02 | locus YLR320W, strain mms22, stronger effect = lower value 1.02 | locus YLR342W, strain FKS1, stronger effect = lower value 1 | locus YLR357W, strain rsc2, stronger effect = lower value 1.01 | locus YLR370C, strain arc18, stronger effect = lower value 1.02 | locus YLR384C, strain iki3, stronger effect = lower value 0.999 | locus YML120C, strain ndi1, stronger effect = lower value 1.01 | locus YMR058W, strain fet3, stronger effect = lower value 1.02 | locus YMR125W, strain sto1, stronger effect = lower value 1.02 | locus YMR129W, stronger effect = lower value 1.02 | locus YMR205C, strain PFK2, stronger effect = lower value 1.03 | locus YMR231W, strain pep5, stronger effect = lower value 1 | locus YMR263W, strain SAP30, stronger effect = lower value 1 | locus YMR307W, strain GAS1, stronger effect = lower value 1.03 | locus YNL071W, strain lat1, stronger effect = lower value 1.02 | locus YNL175C, strain NOP13, stronger effect = lower value 1.01 | locus YNL197C, strain WHI3, stronger effect = lower value 1.01 | locus YNL209W, strain ssb2, stronger effect = lower value 1.01 | locus YNL224C, strain SQS1, stronger effect = lower value 0.995 | locus YNL248C, strain rpa49, stronger effect = lower value 0.974 | locus YNL322C, strain KRE1 (second series), stronger effect = lower value 0.996 | locus YNR049C, strain mso1, stronger effect = lower value 1 | locus YOR001W, strain rrp6, stronger effect = lower value 1 | locus YOR070C, strain gyp1, stronger effect = lower value 1 | locus YOR080W, strain dia2, stronger effect = lower value 1.01 | locus YOR083W, strain WHI5 (second series), stronger effect = lower value 1.01 | locus YOR083W, strain WHI5, stronger effect = lower value 0.988 | locus YOR106W, strain vam3, stronger effect = lower value 0.989 | locus YOR265W, strain rbl2, stronger effect = lower value 1.01 | locus YOR270C, strain vph1, stronger effect = lower value 1.03 | locus YOR290C, strain snf2, stronger effect = lower value 0.996 | locus YPL051W, strain arl3, stronger effect = lower value 1 | locus YPL055C, strain LGE1, stronger effect = lower value 0.996 | locus YPL078C, strain atp4, stronger effect = lower value 0.988 | locus YPL106C, strain sse1, stronger effect = lower value 1.04 | locus YPL240C, strain hsp82, stronger effect = lower value 1 | locus YPL241C, strain CIN2, stronger effect = lower value 1
